We go through eight molecules from PubChem BioAssay (NCATS).

Values joined by “and” are separate entries in the source; they are usually repeats but may differ in a detail not shown here. Equal values may be shown once. Records with an inconclusive call do not appear. A structure can be active in one record and inactive in another. Active and inactive are the calls of the source. Unless noted, calls come from the whole dose curve; as a rule, active = well fitted curve in the direction sought with a large enough effect; inconclusive = small, poorly fitted or top-dose-only effect, or another doubt; inactive = no such curve, though single readings can be large; an effect the other way counts as inactive or inconclusive. Where only a bound is given, the exact number is not on record here.

Assay [1] deals with Glucocorticoid receptor (Homo sapiens) (UniProt P04150). As to the kind of experiment: GR-EFC Redistribution (AID 451; calls by dose curve; note: potency is the fitted concentration of half-maximal effect). The settings on record: CHO-K1 GR-EFC translocation, beta-gal luminescence, 2 h. In a few lines:
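Translocation of GR-ED fusion to nuclear EA restores b-gal, read by luminescence after 1 h room-temperature detection. Engineered CHO-K1 biosensor cells, 1,000/well, exposed 2 h at 37 C to titrations up to 46 uM final.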

Assay [2] is described as follows: qHTS Assay for Lipid Storage Modulators (AID 1519; calls by dose curve). The settings on record: Drosophila S3 cells, BODIPY lipid droplet/cell ratio, laser cytometry, cells loaded with oleic acid; for activity change, negative = inhibition: at 57.5 µM (top of the series). A digest of the protocol: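 Cells seeded at 5,000 per well were treated with compounds over a concentration series and loaded with oleic acid (400 uM, as added). Lipid droplet fluorescence (488 nm excitation, 500-530 nm channel) was read by laser-scanning cytometry and normalized to 20 uM Triacsin C.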
On the technique in general: Quantitative high-throughput screening tests each substance at several concentrations.

The target in assay [3] is DNA dC->dU-editing enzyme APOBEC-3G (Homo sapiens) (UniProt Q9HC16). As to the kind of experiment: qHTS for inhibitors of Vif-A3G interactions: Validation (AID 588379). Note: 0% is about no effect. The settings on record: Vif-A3G protein interaction assay; series mostly up to 46.1 µM. A digest of the protocol:
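HeLa cells stably expressing Vif and A3G-eYFP, 700 cells/well, incubated overnight at 37 deg C, then exposed to compound overnight at 37 deg C. Inhibition of Vif-mediated degradation read as increased yellow fluorescence (Ex 488/Em 500-530) by laser-scanning cytometry.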

Assay [4] deals with Zika virus NS2B-NS3 protease. Briefly: Primary screen GU AMC qHTS for Zika virus inhibitors (AID 1347154).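 Note: 0% = no-inhibitor control and -100% = no-enzyme control; nearly all actives have a fitted effect of over 70% in size.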 The note with it: Zika NS2B-NS3 unlinked protease, AMC fluorogenic substrate; series mostly up to 54.1 µM. In a few lines:
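Fluorogenic AMC-substrate cleavage by noncovalent NS2B-NS3 protease complex (25 nM, pH 8.0 Tris buffer with Tween 20) followed for 15 minutes at room temperature (~20% conversion). Percent inhibition from ex340/em450 signal change, fitted by 4-parameter Hill equation.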

The target in assay [5] is Glucocorticoid receptor (Homo sapiens) (UniProt P04150). Briefly: GR-GFP Redistribution (AID 450;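 active = compounds whose dose series gives a full or clear partial fitted curve of increased nuclear translocation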; note: potency is the fitted concentration of half-maximal effect). The settings on record: U2OS GR-GFP nuclear translocation, laser cytometry, 2 h.
Chain of Glucocorticoid receptor (Homo sapiens) (P04150 whole entry, looked up, the tested form may be a part): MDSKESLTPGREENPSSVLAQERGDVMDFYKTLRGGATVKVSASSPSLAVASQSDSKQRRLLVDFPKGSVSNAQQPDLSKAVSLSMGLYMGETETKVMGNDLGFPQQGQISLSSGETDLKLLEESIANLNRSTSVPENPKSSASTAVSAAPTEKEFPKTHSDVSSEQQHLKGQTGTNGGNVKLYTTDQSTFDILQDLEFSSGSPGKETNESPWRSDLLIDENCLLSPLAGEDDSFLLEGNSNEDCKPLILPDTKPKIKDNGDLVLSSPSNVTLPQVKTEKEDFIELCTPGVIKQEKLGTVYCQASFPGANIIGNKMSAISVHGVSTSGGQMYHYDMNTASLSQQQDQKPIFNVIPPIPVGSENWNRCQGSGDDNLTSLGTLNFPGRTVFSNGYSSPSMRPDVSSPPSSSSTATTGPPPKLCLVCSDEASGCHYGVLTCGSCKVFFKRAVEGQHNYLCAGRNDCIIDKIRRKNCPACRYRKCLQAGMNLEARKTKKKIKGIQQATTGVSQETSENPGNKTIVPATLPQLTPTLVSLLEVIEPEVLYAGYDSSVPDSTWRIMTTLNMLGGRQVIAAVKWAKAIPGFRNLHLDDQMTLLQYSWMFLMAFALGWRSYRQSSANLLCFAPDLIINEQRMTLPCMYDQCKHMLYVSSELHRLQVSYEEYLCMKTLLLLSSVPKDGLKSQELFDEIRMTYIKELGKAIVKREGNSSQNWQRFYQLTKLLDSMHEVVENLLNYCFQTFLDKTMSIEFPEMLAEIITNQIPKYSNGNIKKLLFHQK
For assay [6], the target named is Mitogen-activated protein kinase 10 (Mus musculus) (UniProt Q61831). As to the kind of experiment: JNK3 AlphaScreen Assay (AID 530; active = well fitted curve in either direction with a large enough effect, not every such curve was filed as active;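 note: kinase came from lysate of stimulated human HepG2 cells; signal reports phosphorylation of biotinylated GST-cJun 1-79 at Ser73 with 10 µM ATP; % is set by controls: 0 for no effect and ±100 for the full control effect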). The note with it: JNK3 lysate, c-Jun phosphorylation; series mostly up to 57.1 µM. A digest of the protocol:
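Compound titrations were preincubated 15 minutes at room temperature with substrate, antibody and pre-activated JNK3-containing HepG2 lysate. Reactions were started with 10 uM ATP and stopped with EDTA-containing bead buffer for AlphaScreen detection.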
Background: Bead proximity is the source of the signal in Alpha formats.

For assay [7], the target named is 3',5'-cyclic-AMP phosphodiesterase 4B (Homo sapiens) (UniProt Q07343). As to the kind of experiment: qHTS Assay for Inhibitors of PDE-IV (AID 607; active = well fitted activation curve with a large enough effect in the main read-out, with a control signal flat, not every such curve was filed as active; note: % of control where 0% means no effect). The note with it: HEK293 ACTOne CNG channel cells, membrane potential fluorescence; series mostly up to 22.9 µM. In a few lines:
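HEK293 ACTOne cells with CNG channel (1000/well), endogenous PDE4; membrane potential dye, compounds up to 22.9 uM final. Fluorescence Ex 535/Em 590; RO 20-1724 (100 uM final) as reference.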

Assay [8] addresses Cytochrome P450 3A4 (Homo sapiens) (UniProt P08684). As to the kind of experiment: qHTS Assay for Activators of Cytochrome P450 3A4 (AID 885). Note: nearly all actives have a fitted effect of over 65% in size. The note with it: recombinant CYP3A4, Luciferin-PPXE luminescence, 60 min; series mostly up to 57.1 µM. A digest of the protocol: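 Human CYP3A4 (20 nM) with Luciferin-PPXE at 25 uM (its KM) in 200 mM KPO4; 10 min compound preincubation, then NADPH regeneration and 60 min reaction at RT. Luciferin read by luminescence; normalized to 57 uM ketoconazole full inhibition.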

Assay [9] addresses Ubiquitin carboxyl-terminal hydrolase 1 (Homo sapiens) (UniProt O94782). Briefly: Inhibitors of USP1/UAF1: Pilot qHTS (AID 504865).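 Note: rhodamine fluorescence freed from ubiquitin-rhodamine substrate followed over time; top concentration of the series differs between compounds; % is set by controls: 0 for no effect and ±100 for the full control effect; nearly all actives have a fitted effect of over 35% in size.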 The note with it: purified USP1/UAF1, Ub-rhodamine cleavage fluorescence; series mostly up to 114 µM. A digest of the protocol: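 USP1/UAF1 complex at 1 nM preincubated 15 min at room temperature with compound, then Ub-Rho substrate added at 150 nM final. Fluorescence (480/540 nm) read kinetically in 50 mM HEPES pH 7.8, 0.5 mM EDTA, 1 mM TCEP, 0.1 mg/ml BSA, 0.01% Tween-20.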

In assay [10] the target is Cytochrome P450 3A4 (Homo sapiens) (UniProt P08684). As to the kind of experiment: qHTS Assay for Inhibitors and Substrates of Cytochrome P450 3A4 (AID 884). Note: potency is the fitted concentration of half-maximal effect; nearly all actives have a fitted effect of over 50% in size. The note with it: recombinant CYP3A4, Luciferin-PPXE luminescence; series mostly up to 57.1 µM. In a few lines:
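20 nM human CYP3A4 with 25 uM Luciferin-PPXE (at KM) in 200 mM KPO4, preincubated 10 min with compound; NADPH regeneration started a 60 min RT reaction. Luciferin detected by luminescence, normalized to 57 uM ketoconazole as full inhibition.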

Assay [11] addresses Cytochrome P450 2D6 (Homo sapiens) (UniProt P10635). Briefly: qHTS Assay for Inhibitors and Substrates of Cytochrome P450 2D6 (AID 891). Note: potency is the fitted concentration of half-maximal effect; nearly all actives have a fitted effect of over 60% in size. The note with it: recombinant CYP2D6, luciferin-ME EGE luminescence; series mostly up to 57.1 µM. A digest of the protocol:
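Human CYP2D6 (5 nM) with 30 uM Luciferin-ME EGE (at Km) in 100 mM KPO4, compound preincubated 10 min, then NADPH regeneration system for 60 min at room temperature. Luciferin read by luminescence; normalized to 1.43 uM quinidine.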

Assay [12] in a line: AP1 Signaling Pathway (AID 357; active = well fitted curve in either direction with a large enough effect, not every such curve was filed as active; note: % is set by controls: 0 for no effect and ±100 for the full control effect). The settings on record: ME-180 AP-1-bla reporter, EGF-induced, beta-lactamase ratio, 5 h; series mostly up to 38 µM. A digest of the protocol: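 Read-out was the 460nm/530nm emission ratio (excitation 405nm) after CCF4 loading for 2.5 hours at room temperature. Cells carried an AP-1-driven beta-lactamase reporter, were stimulated with EC50 EGF plus compound for 5 hours, and AC50 values came from titrations.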

The target of assay [13] is Cytochrome P450 1A2 (Homo sapiens) (UniProt P05177). Briefly: p450-cyp1a2 (AID 410; calls by dose curve; note: potency is the fitted concentration of half-maximal effect;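 for activity change, negative = inhibition: -100% = full effect of reference inhibitor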). The settings on record: recombinant CYP1A2, luciferin-ME demethylation, luminescence; series mostly up to 57 µM. In a few lines:
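20nM CYP1A2 with 100uM Luciferin-ME (at Km) in 100mM KPO4; compound preincubated 10 min, NADPH regeneration added, 60 min at room temperature. Luciferin quantified by luminescence after detection reagent; normalized to 57 uM furafylline.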

Assay [14] is described as follows: NFAT Signaling Pathway (AID 444; active = well fitted curve in either direction with a large enough effect, not every such curve was filed as active;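 note: carbachol stimulus at about its EC50 of 1 µM final; % is set by controls: 0 for no effect and ±100 for the full control effect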). The settings on record: Jurkat NFAT-bla M1, carbachol, beta-lactamase ratio, 5 h; at 38 µM (top of the series). A digest of the protocol:
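Read-out: CCF4 FRET ratio (460 nm/530 nm) after 1 h RT dye loading, used for %activity and AC50 from titration series. Cells: Jurkat NFAT-β-lactamase/M1 line, treated with compound plus 1 uM carbachol for 5 h, 37 °C.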

Assay [15] in a line: Stat Signaling Pathway (AID 446; active = well fitted curve in either direction with a large enough effect, not every such curve was filed as active;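 note: ME-180 cervical cancer cells given 40 pM IL-6 alongside compound; SIE-controlled beta-lactamase reporter measured as 460/530 nm FRET emission ratio; % is set by controls: 0 for no effect and ±100 for the full control effect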). The note with it: ME-180 SIE beta-lactamase reporter, IL-6 stimulated, 5 h; series mostly up to 38 µM. A digest of the protocol: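 ME-180 cells carrying a SIE-driven beta-lactamase reporter are stimulated with 40 pM IL-6 for 5 h at 37C in the presence of compound. The 460/530 nm FRET substrate ratio is read after 2.5 h at RT. Data are normalised to 300 pM IL-6 and to 125 nM JAK inhibitor controls.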

Assay [16] addresses Guanine nucleotide-binding protein G(i) subunit alpha-1 (Homo sapiens) (UniProt P63096). As to the kind of experiment: qHTS Assay for Inhibitors of RGS12 GoLoco Motif Activity (Green Fluorophore) (AID 879).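 Note: 0% = labeled peptide with Gαi1 and full inhibition = labeled peptide alone without protein; negative values mean loss of peptide binding seen as reduced polarization.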 The note with it: Galphai1/FITC-RGS12 GoLoco peptide, fluorescence polarization; series mostly up to 57.1 µM. In a few lines:
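Fluorescence polarization assay: 50 nM Gαi1 with 10 nM FITC-labeled RGS12 GoLoco peptide in 10 mM Tris pH 7.5, 150 mM NaCl, 0.1 mM GDP, 0.05% NP40, 10 min at room temperature with compound.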

For assay [17], the target named is Pyruvate kinase (Leishmania mexicana) (UniProt Q27686). Briefly: qHTS Validation Assay for Inhibitors of Leishmania Mexicana Pyruvate Kinase (AID 945).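 Note: 0% = DMSO only neutral control wells.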 The settings on record: purified L. mexicana pyruvate kinase, enzyme activity, E451W mutant enzyme; series mostly up to 57.5 µM. In a few lines:
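Eight-point qHTS titrations in triplicate, data normalized to DMSO neutral control. Reaction: 0.2 nM LmPYK E451W mutant, 0.5 mM PEP, 0.1 mM ADP, 7 mM MgCl2, pH 7.2, one hour at room temperature; luminescent ATP detection.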

Assay [18] addresses Alpha-galactosidase (Coffea arabica) (UniProt Q42656). Briefly: Counterscreen for Glucocerebrosidase Inhibitors: qHTS Assay for Coffee Bean alpha-Galactosidase at pH 4.5 (AID 957).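 Note: plate controls were enzyme alone for no effect and no enzyme for full effect.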 The note with it: purified coffee bean alpha-galactosidase, fluorogenic substrate; series mostly up to 76.9 µM. A digest of the protocol: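 Coffee bean enzyme (2 nM) with 80 uM 4-methylumbelliferyl alpha-D-galactopyranoside in 50 mM citric acid, 0.005% Tween-20, pH 4.5, 20 min at room temperature; compounds 0.7 nM–77 uM. Stopped at pH 10, fluorescence 365/440 nm; AC50 from Hill fits.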

Assay [19] concerns the target Alpha-galactosidase A (Homo sapiens) (UniProt P06280). Briefly: Counterscreen for Glucocerebrosidase Inhibitors: qHTS Assay for Human alpha-Galactosidase at pH 4.5 (AID 992). Note: 0% is about no effect. The settings on record: purified enzyme, fluorogenic substrate; series mostly up to 76.9 µM. In a few lines: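 Human enzyme (2 nM) with 80 uM 4-methylumbelliferyl alpha-D-galactopyranoside in 50 mM citric acid, 0.005% Tween-20, pH 4.5, 20 min at room temperature. Compounds 0.7 nM–77 uM; fluorescence Ex 365/Em 440 after pH 10 stop; AC50 from Hill fits.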
A general note: Counterscreens check selectivity or assay interference.

The mark [20] stands for this setting: measured here: cell count channel max response.
[21] abbreviates: measured here: lipid channel max response.

Chain of DNA dC->dU-editing enzyme APOBEC-3G (Homo sapiens) (Q9HC16 whole entry, looked up): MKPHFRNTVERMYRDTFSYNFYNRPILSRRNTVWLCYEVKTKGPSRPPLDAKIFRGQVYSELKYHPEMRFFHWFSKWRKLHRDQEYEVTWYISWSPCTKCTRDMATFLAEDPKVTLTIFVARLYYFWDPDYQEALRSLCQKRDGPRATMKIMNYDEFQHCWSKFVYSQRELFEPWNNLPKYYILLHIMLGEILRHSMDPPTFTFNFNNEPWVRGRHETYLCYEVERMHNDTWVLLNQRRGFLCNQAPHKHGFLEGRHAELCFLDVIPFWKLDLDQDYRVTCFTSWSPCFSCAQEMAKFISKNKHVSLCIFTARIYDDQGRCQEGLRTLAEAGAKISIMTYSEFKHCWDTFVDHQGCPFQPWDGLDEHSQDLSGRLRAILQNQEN
Chain of 3',5'-cyclic-AMP phosphodiesterase 4B (Homo sapiens) (Q07343 whole entry, looked up): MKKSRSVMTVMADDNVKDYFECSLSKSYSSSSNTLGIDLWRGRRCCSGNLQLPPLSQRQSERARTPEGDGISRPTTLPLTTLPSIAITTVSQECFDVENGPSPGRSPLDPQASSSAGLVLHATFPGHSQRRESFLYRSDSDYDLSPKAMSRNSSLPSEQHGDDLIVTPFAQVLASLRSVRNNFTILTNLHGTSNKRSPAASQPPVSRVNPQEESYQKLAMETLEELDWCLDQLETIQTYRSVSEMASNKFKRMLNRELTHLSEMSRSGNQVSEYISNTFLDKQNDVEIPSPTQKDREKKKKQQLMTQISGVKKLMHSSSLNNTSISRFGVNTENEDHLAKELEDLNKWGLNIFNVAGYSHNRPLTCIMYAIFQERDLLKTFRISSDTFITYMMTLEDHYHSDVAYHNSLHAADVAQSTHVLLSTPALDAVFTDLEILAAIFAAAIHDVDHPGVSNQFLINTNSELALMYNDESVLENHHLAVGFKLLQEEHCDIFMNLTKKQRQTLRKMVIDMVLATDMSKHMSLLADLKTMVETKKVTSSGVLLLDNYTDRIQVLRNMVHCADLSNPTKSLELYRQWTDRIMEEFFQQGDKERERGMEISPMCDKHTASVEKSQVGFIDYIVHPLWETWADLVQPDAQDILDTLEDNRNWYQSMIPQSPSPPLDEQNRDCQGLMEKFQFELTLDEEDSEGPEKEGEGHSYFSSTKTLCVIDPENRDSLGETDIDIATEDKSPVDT
Chain of Cytochrome P450 3A4 (Homo sapiens) (P08684 whole entry, looked up): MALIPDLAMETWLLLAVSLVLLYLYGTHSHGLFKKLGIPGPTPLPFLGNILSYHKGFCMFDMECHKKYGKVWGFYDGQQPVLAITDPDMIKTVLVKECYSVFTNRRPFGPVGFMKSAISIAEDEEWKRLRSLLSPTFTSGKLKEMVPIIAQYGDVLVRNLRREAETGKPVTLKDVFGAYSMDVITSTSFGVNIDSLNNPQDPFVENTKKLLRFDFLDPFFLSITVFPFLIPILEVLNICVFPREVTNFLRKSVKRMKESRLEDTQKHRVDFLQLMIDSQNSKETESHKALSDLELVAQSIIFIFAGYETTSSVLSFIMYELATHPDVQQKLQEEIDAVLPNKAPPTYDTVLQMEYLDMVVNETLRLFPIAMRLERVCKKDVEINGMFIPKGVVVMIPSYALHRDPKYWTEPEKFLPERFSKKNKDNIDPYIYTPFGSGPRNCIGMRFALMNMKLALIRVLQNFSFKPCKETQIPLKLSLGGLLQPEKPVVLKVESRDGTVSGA
Chain of Cytochrome P450 1A2 (Homo sapiens) (P05177 whole entry, looked up): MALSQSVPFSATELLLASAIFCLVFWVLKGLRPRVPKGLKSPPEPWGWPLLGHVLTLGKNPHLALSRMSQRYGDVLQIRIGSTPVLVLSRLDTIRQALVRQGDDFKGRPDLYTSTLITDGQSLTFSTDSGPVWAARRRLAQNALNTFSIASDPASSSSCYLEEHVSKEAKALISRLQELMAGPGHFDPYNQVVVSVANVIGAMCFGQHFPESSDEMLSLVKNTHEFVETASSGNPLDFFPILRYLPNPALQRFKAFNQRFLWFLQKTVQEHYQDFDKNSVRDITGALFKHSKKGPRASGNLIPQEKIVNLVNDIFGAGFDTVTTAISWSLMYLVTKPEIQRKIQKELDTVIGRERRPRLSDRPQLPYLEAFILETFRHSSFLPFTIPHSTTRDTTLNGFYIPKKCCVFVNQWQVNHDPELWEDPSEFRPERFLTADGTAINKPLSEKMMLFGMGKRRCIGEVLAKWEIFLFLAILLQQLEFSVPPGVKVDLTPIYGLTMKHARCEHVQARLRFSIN
Chain of Ubiquitin carboxyl-terminal hydrolase 1 (Homo sapiens) (O94782 whole entry, looked up): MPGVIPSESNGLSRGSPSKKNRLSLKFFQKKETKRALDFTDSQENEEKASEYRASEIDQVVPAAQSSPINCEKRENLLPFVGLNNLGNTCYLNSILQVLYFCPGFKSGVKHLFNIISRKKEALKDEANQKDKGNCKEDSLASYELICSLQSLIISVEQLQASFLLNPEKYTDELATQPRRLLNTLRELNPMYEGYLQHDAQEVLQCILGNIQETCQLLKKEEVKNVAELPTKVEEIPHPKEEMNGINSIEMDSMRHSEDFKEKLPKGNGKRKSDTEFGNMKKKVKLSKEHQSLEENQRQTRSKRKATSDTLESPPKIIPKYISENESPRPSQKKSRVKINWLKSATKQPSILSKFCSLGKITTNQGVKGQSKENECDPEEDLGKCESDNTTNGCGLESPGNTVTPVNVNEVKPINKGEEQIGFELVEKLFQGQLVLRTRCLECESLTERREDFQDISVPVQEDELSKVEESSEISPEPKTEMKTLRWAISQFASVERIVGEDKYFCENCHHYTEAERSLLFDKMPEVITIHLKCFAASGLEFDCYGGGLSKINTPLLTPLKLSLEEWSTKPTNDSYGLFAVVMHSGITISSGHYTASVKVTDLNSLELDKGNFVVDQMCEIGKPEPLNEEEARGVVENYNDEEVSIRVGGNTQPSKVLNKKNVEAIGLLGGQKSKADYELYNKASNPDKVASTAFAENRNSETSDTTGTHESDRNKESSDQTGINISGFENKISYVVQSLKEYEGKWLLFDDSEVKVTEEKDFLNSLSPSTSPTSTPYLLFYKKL
Chain of Guanine nucleotide-binding protein G(i) subunit alpha-1 (Homo sapiens) (P63096 whole entry, looked up): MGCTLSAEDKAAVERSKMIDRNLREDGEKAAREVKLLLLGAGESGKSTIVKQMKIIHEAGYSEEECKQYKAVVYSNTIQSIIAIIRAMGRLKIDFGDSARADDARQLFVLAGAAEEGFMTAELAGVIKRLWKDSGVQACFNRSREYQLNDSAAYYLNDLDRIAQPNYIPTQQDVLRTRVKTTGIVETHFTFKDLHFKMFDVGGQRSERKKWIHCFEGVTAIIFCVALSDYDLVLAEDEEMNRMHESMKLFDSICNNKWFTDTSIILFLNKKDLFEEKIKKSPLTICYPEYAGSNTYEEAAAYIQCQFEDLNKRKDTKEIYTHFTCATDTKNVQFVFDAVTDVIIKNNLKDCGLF
Chain of Alpha-galactosidase (Coffea arabica) (Q42656 whole entry, looked up): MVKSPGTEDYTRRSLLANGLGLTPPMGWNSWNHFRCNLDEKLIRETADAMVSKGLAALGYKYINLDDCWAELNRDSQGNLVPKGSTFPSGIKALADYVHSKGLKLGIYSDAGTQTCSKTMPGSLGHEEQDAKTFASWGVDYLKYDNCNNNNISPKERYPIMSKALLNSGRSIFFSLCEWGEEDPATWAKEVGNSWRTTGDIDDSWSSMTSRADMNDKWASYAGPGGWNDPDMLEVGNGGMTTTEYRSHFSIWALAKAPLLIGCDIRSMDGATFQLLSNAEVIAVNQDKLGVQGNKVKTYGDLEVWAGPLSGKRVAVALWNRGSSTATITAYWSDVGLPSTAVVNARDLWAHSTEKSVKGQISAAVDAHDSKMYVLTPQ
Chain of Cytochrome P450 2D6 (Homo sapiens) (P10635 whole entry, looked up): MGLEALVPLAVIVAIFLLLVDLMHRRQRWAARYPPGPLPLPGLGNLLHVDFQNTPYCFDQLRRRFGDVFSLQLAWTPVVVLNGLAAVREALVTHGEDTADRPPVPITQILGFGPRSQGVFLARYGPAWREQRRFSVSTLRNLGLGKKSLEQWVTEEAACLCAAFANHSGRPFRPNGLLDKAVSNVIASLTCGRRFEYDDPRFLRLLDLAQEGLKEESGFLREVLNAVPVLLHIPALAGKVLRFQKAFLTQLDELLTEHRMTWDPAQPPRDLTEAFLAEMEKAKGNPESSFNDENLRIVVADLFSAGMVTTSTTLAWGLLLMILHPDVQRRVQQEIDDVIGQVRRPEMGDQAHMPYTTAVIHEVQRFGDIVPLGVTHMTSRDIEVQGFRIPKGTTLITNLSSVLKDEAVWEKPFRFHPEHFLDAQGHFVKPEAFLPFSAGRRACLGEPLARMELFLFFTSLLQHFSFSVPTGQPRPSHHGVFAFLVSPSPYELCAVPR

With `CC(C)(O)[C@@H]1[C@H]2OC(=O)[C@@H]1[C@]1(O)C[C@H]3O[C@]34C(=O)O[C@H]2[C@@]14C` (tested in a mixture with another compound), in assay [1], the Potency was > 46 µM (inactive). In assay [2], the activity change, negative = inhibition was -0.708% (inactive). Moreover, the max response in assay [2] (setting [20]) is -8.87%; in [2] (setting [21]), -11.1%. In addition, the Potency result in assay [3] and in assay [4] was “inactive” throughout.

With `O=NN1CCCC1c1cccnc1` (stereo not drawn), the Potency result in assay [4] was “inactive”.

With `O[C@@H](Cc1ccncc1)C(Cl)(Cl)Cl`, the Potency in [5] and in assay [1] was > 46 µM (inactive) in each case. Further, the outcome in assay [6] was inactive. For the same molecule, the Potency entry in assay [7], in assay [3] and in assay [4] was “inactive” throughout.

With `O[C@H]1[C@H](O)[C@@H](O)CN2CC[C@H](O)[C@H]12`, the Potency result in assay [4] is “inactive”.

Turning to `C=CCN1C[C@H](C)N([C@@H](c2ccccc2)c2ccc(C(=O)N(CC)CC)cc2)C[C@H]1C`, the Potency in assay [5] and in assay [1] was > 46 µM (inactive) each time. Besides, the molecule was called inactive in [6]. For the same molecule, the Potency entry in assay [7], in assay [8], in assay [9], in assay [3] and in assay [4] was “inactive” in each case. Also, the activity change, negative = inhibition in assay [2] was 7.78% (inactive). Also, the results for the max response in assay [2] (setting [20]) and in assay [2] (setting [21]) were 14.7% and 20%, respectively.

For `CC(C)C[C@H]1C(=O)N2CCCC2[C@]2(O)O[C@](NC(=O)[C@@H]3C=C4c5cccc6[nH]cc(c56)CC4N(C)C3)(C(C)C)C(=O)N12` (stereo partly drawn), the Potency in assay [10] was 1 µM (active). Further, the Potency result in assay [8] and in [4] was “inactive” in each case.

Regarding `O=C(/C=C\c1ccc(Cl)cc1)N[C@@]12CCC(=O)[C@@H]3Oc4c(O)ccc5c4[C@@]31CCN(CC1CC1)[C@@H]2C5`, the Potency in assay [5] was 1.63 µM (active); in assay [1], > 46 µM (inactive); in [11], 5.01 µM (active). Also, in assay [6], the call was inactive. Further, the Potency entry in assay [8], in [9], in [3] and in assay [4] was “inactive” each time.

In the case of `Cc1o[nH]c(=O)c1C[C@H](N)C(=O)O`, the result in assay [12], in assay [15], in assay [6], in [16], in [17] and in [18] was inactive. For the same molecule, the molecule was called inactive in [19]. In addition, the Potency entry in assay [13] was “inactive and 31.6 µM (active)”; in assay [5], > 46 µM (inactive); in [1] it was > 46 µM (inactive). In addition, the activity change, negative = inhibition in assay [14] was -2.02% (inactive); in assay [2], 5.07% (inactive) and 0.872% (inactive) and 1.49% (inactive). Also, the Potency entry in assay [7], in assay [3] and in [4] was “inactive” throughout. Moreover, the max response in [2] (setting [20]) is 9.71% and 20.6% and -4.26%; in assay [2] (setting [21]), 15.4% and 23.1% and -1.44%.
